This note sets out measurements from PMC12136788.

To fix the notation:
T1: UNK ZnF1-3 (human, UniProt Q9C0B0 31-174)
T1 sequence: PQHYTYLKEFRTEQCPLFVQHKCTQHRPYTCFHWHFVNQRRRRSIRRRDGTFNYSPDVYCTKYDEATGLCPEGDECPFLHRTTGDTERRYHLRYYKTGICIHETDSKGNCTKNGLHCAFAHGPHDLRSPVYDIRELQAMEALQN

B1: chrX:20248820:20248821:+_ENSMUSG00000001924_ENSMUST00000001989|mus_mus|mus_mus_mus_hu_True|78_78 (ssRNA)
RNA: GGGAGUUCUACAGUCCGACGAUCGGCGAAGUCCGUCACCACAAAGUCAGGUUCUGCCAGUGAUGCUACCAAGGAUUUAAAGCUAAUCUUCUUAGGUACUUUGACCUGACUGACGAUGCCUCCACGGAUGUAGUCGGAGAAGUUCAACAGAGGAUUGAGCAUCA
B2: chr1:66480114:66480115:+_ENSMUSG00000015222_ENSMUST00000024639|mus_hu|mus_mus_mus_hu_True|28_28 (ssRNA)
RNA: GGGAGUUCUACAGUCCGACGAUCUGGCCUGUGGCGGAUGUUCUUCAGAGAGCCACAUUUGGAUGUCACAUGGCUUAGGUCUAUUUUCUUGGUAACAAUUUGUACCUGACCCCCCUUAGGCUGGUAUUUGAUGUUGUCUGUUGACAACAGAGGAUUGAGCAUCA
B3: chrX:100668055:100668056:+_ENSG00000126945_ENST00000316594|hu_mus|FALSE|FALSE (ssRNA)
RNA: GGGAGUUCUACAGUCCGACGAUCGAGCUCUACAUAGCUAUGAUCAUAAGCUCCUCCACUUGUCCCUGCGGUAGAAUUCAAGAAGAGCUCCACAUAUCUGUGUUGCAUAUUUGCUUUAUCUUUUGCCAUAGCUGCCACAGCGUCCAACAGAGGAUUGAGCAUCA
B4: chr12:118471567:118471568:-_ENSG00000176871_ENST00000315436|hu_hu|motif|central (ssRNA)
RNA: GGGAGUUCUACAGUCCGACGAUCGCACUUGGCCAACAUCGAAGCAACUCUGACCACAGCAGGAGAGAACUUGAACCAAUGCGGCCACUGCAUCAGAAACACAAGGAUAGGUACUAGGCAGAAGCCAUCGUUCCCAGCGGAGGGCAACAGAGGAUUGAGCAUCA
B5: chr5:128448638:128448639:+_ENSG00000066583_ENST00000173527|hu_mus|hu_hu_hu_mus_False|18_48 (ssRNA)
RNA: GGGAGUUCUACAGUCCGACGAUCGGCACUCGCCUUAAUUAGGUUCUGAAUUUCCUUGAACUUCGGGUGGUCUUUGUCAGCCACCAGCUGAAGCAGAACAGCCUCACUAGUGGUCACUAUGAUCCCGGUGCGGGCAAGACGCUCCAACAGAGGAUUGAGCAUCA
B6: chr1:157160411:157160412:-_ENSMUSG00000026469_ENSMUST00000027741|mus_mus|motif|central (ssRNA)
RNA: GGGAGUUCUACAGUCCGACGAUCGAAUUCAAUCAGAAGAAAGCCACCCCGAUAGAUUCUUAUCAAGGGCCAUACAGUUCGGUCUGUUUCAAGUUUAAAUACAGCUGCAAACACAAGGGUAAUAUUCAGCACAAUGAAUAUUCCCAACAGAGGAUUGAGCAUCA
B7: chr1:157160411:157160412:-_ENSMUSG00000026469_ENSMUST00000027741|mus_mus|FALSE|FALSE (ssRNA)
RNA: B6 RNA with G80U, G81A
B8: chr16:68260615:68260616:+_ENSG00000072736_ENST00000346183|hu_hu|FALSE|FALSE (ssRNA)
RNA: GGGAGUUCUACAGUCCGACGAUCGAAACAAGAGAGCCUGCUGCAUUCACACUCAAAGCACCCAUCAUAUAAAAGUAUCCUAGUUAAAUAUAAAAAGCAAAGUUCAUUUCCCCAAAGCUCAAACAGCCUAUGCUGCUCCUGUUCCAACAGAGGAUUGAGCAUCA
B9: chr15:103023242:103023243:-_ENSMUSG00000009575_ENSMUST00000118152|mus_mus|FALSE|FALSE (ssRNA)
RNA: GGGAGUUCUACAGUCCGACGAUCAACUAGCAGCAUUGAUGAGGGGUUAAGGGAUUGGGGACAGAAACUCACCAAGGUCACUAAGUACUUCCAAACUUGGAAGUAGCUCAGUGAGGGCUAAAAAAACUUCGACUGAAGGUAUCCCAACAGAGGAUUGAGCAUCA
B10: chr14:67424093:67424094:-_ENSMUSG00000022048_ENSMUST00000022629|mus_mus|motif|central (ssRNA)
RNA: GGGAGUUCUACAGUCCGACGAUCGGAGACCGAGUGCAGGGGGCCCAAGAGGAAGCCCCAGGAACUGGCUGCCCACAGCAACGGUCACAGGCUCUUUAAAAAAAAAAAAAAUGGAAGAAAGGAAGUCUCAGAAUGUCCUCAGGUCAACAGAGGAUUGAGCAUCA
B11: chr17:35975164:35975165:-_ENSMUSG00000001525_ENSMUST00000001566|mus_hu|FALSE|FALSE (ssRNA)
RNA: GGGAGUUCUACAGUCCGACGAUCGGAAUGCGCCCCAGAGGCUGGAGCAGCGAGGUGCAAACGCGACGGCAGGAAGGUUCUGAGAGGGAGAAAGGAGAGGGGAGGGCGCGGAGGGAAAGCAGGCUGGGCGGGGCGCGCGUGCGCCAACAGAGGAUUGAGCAUCA
B12: 72187872_72187992_6815_3pUTR_ENSG00000148730_ENST00000373218|human|control|control (ssRNA)
RNA: GGGAGUUCUACAGUCCGACGAUCGAGUGUCCUCUGGGCUCUUCAAGACACCUUCUUUAAGGUUUACCCCUGGAGUAGCAGAGGGUCUCCUCACCCAGGUGGAAAGAGAUGGGCUCCAUCUGCAGAUGAAGGAAAGGCACUGGCCAACAGAGGAUUGAGCAUCA
B13: chr1:26230221:26230222:-_ENSG00000117632_ENST00000374291|hu_mus|FALSE|FALSE (ssRNA)
RNA: GGGAGUUCUACAGUCCGACGAUCCUGGAUUUCCUCCAGGGAAAGGUCCUUCUUCUUUGGGGGGGAAAGGGGGAAAUCGGGGACAGAUUCUUUUGACCGAGGGCUGAGAAUCAGCUCAAAAGCCUGGCCUGAAGCGCGCUUCUCCAACAGAGGAUUGAGCAUCA
B14: chr14:67424093:67424094:-_ENSMUSG00000022048_ENSMUST00000022629|mus_mus|FALSE|FALSE (ssRNA)
RNA: B10 RNA with G82U, G83A
B15: chr5:145543945:145543946:-_ENSG00000133706_ENST00000545646|hu_hu|hu_hu_hu_mus_True|48_48 (ssRNA)
RNA: GGGAGUUCUACAGUCCGACGAUCCUGAACGGCCAGUGGUGGGAAAUAAUCAAGCCAGUGCUCUGCUUCAGAAAACUUCACUAUGUCUUCAUCAGACAGCCCAAGGGAUUUCAUAAUGUCCCACUGGUACUUAGAAGAUCCUGCCAACAGAGGAUUGAGCAUCA
B16: chr10:70525781:70525782:+_ENSG00000060339_ENST00000535016|hu_hu|motif|central (ssRNA)
RNA: GGGAGUUCUACAGUCCGACGAUCUGAAUGUUCUUUAUUAUCCUCUAAUCUGUAGUCCAAUAGGACACUCAAAGACAUGAUGCGGCAAUCAAACUUGCCACUUUUUGCAGCCCAAUUUGGAUGUACAAUGAUGGCCGGUUCAUCCAACAGAGGAUUGAGCAUCA
B17: chr20:57415074:57415075:+_ENSG00000087460_ENST00000313949|hu_hu|motif|central (ssRNA)
RNA: GGGAGUUCUACAGUCCGACGAUCUCUGCAGAGAGUGGCUCCGAAGCACAUUGGCUGCUGGAGCCGGGAAAGGUACACCCGGUGAGGUGAGAAGCUGGCCCGGAGGUCCCAGCCUCACCUCCUUGUGAGGAGAAAAAGGGAAGCCAACAGAGGAUUGAGCAUCA
B18: chr17:23874276:23874277:-_ENSMUSG00000023909_ENSMUST00000024702|mus_mus|FALSE|FALSE (ssRNA)
RNA: GGGAGUUCUACAGUCCGACGAUCAGAGACUCUCACAGGUUAAACAGGGUAAAUUGGGAAAAAAAAAAAUGGUUUCCUUCUAAUGACAGCAAAACAAUGCCCAGGAGGGAAGAUGGCAAGGAAAGUGGAAGCUGGGGUUUGAAGCAACAGAGGAUUGAGCAUCA
B19: chr1:220276048:220276049:+_ENSG00000067704_ENST00000302637|hu_hu|hu_hu_hu_mus_True|1_108 (ssRNA)
RNA: GGGAGUUCUACAGUCCGACGAUCGCAAACAGCUUCAUUGGCGGGAAUUGUCCAAGGCUGGGUGGUCCAAACUAAAACGCUAACAGGGGAUGAGGCAUCUGUAAGAGACUCCAACUUCGGAGGAGGUCUCAGGAGGGGAAAUUUCAACAGAGGAUUGAGCAUCA
B20: chr17:23874276:23874277:-_ENSMUSG00000023909_ENSMUST00000024702|mus_hu|FALSE|FALSE (ssRNA)
RNA: GGGAGUUCUACAGUCCGACGAUCUCUAACCCCACAGGUCACAGAGGGUAAAGAGGUCCCAAGAGGGAAAGGUUUCCUUCCAGCUGACACAGUAAAAUAGGAGCUUGGAGGGAAAAGGCAGGGAAGGAAGUUGGAGCGCCACGGCAACAGAGGAUUGAGCAUCA
B21: chr17:23874276:23874277:-_ENSMUSG00000023909_ENSMUST00000024702|mus_mus|motif|central (ssRNA)
RNA: B18 RNA with U80G, A81G
B22: chrX:7396663:7396664:+_ENSMUSG00000031153_ENSMUST00000132456|mus_mus|motif|central (ssRNA)
RNA: GGGAGUUCUACAGUCCGACGAUCGCAAGGGCAUACAUGGAUGGAUCAGUGGGCAGAGGGACAGAUGGCAGACUGAUGGGCGGACCUGGGAAGUUGAUUGGAGGGUAAAAGAGGUGAACACAAAAGGGCGGUAGAUGACUGGAACAACAGAGGAUUGAGCAUCA
B23: chr18:38611996:38611997:+_ENSMUSG00000024425_ENSMUST00000025293|mus_mus|FALSE|FALSE (ssRNA)
RNA: GGGAGUUCUACAGUCCGACGAUCAAGACCAAAUCCUGAGAUGGCCCCAUACCUUCCCGCAGCUGAGGUGGUCAGGCAAAAAGACAAGAAAAACCCAAUCCAGUUGAAGAGGAAUGCCAUGAAAAAAGUUAACAUAAAAAUCCCCAACAGAGGAUUGAGCAUCA

Where a chain is given by its changes, count along the chain named. Over roughly 24,000 sequences, “enrichment r” has its median near 0.99; the highest 2% begin near 3.7. The entries come from a sample that favours the highest values as a whole.

The assay addresses T1, UNK ZnF1-3. Put plainly: nsRBNS (natural sequence RNA bind-n-seq); RBNS binding buffer (assumed for nsRBNS): 25 mM Tris pH 7.5, 150 mM KCl, 3 mM MgCl2, 0.01% Triton X-100, 500 ug/ml BSA, 20 U/ml SUPERase-In, 4 C; UNK is unkempt and MSI1 is Musashi-1; names of the RNAs are library labels; protein concentration not given here; high values mean tight binding.
B1 displayed a binding signal of 0.842 enrichment R. In the case of B2, the binding signal worked out at 0.629 enrichment R.

B3 gave a binding signal of 1 enrichment R.

Molecule B4 showed a binding signal of 1.61 enrichment R. For B5, the binding signal was 0.517 enrichment R. Molecule B6 registered a binding signal of 0.944 enrichment R. The molecule B7 displayed a binding signal of 0.961 enrichment R. Take B8: the binding signal amounted to 4.02 enrichment R. On to B9, for which the binding signal was 1.71 enrichment R. On to B10, for which the binding signal amounted to 4.34 enrichment R. As to B11, the binding signal came out at 2.69 enrichment R. In the case of B12, the binding signal is 1.96 enrichment R. On to B13, for which the binding signal came to 0.676 enrichment R.

The molecule B14 yielded a binding signal of 3.82 enrichment R. B15 showed a binding signal of 1.07 enrichment R. In the case of B16, the binding signal came to 0.442 enrichment R.

With B17, the binding signal turned out to be 0.876 enrichment R. With B18, the binding signal came to 4.07 enrichment R. On to B19, for which the binding signal came to 1.61 enrichment R. For B20, the binding signal was determined as 1.43 enrichment R. B21 had a binding signal of 4.06 enrichment R. Molecule B22 came in with a binding signal of 2.58 enrichment R. In the case of B23, the binding signal is 2.06 enrichment R.
